Consider six compounds from PubChem BioAssay.

Calls of active or inactive are those of the source.

Experiment [1] has as its system Plasmodium falciparum Sir2 (PF13_0152, Sir2A). Kind of experiment: Plasmodium falciparum Sir2A binding compounds – biochemical, small-molecule microarray, 635 nm fluorescence, primary screen (AID 1098).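 Further: score merges spot fluorescence intensity with its signal-to-noise ratio.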 The note with it: fluorescence 635 nm, higher = more signal.
Experiment [2] can be described thus: probe aDKK1 binding to arrayed compounds – biochemical, biotinylated probe, 635/667 nm fluorescence, primary screen (AID 1099).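 Further: score merges 667nm spot fluorescence with signal to noise across triplicate slides.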 The conditions noted are these: small-molecule microarray, higher = more signal.
The nature of experiment [3]: probe aCHRDL2 binding to arrayed compounds – biochemical, biotinylated probe, 635/667 nm fluorescence, primary screen (AID 1100). The note with it: small-molecule microarray, higher = more signal.
The nature of experiment [4]: change in splice reporter luminescence, either direction, cell-based, HEK293, spliceosome inhibition project, primary screen (AID 1101).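 Further: HEK293 cells carrying a splicing-competent luciferase reporter gene; test concentration not given here.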 The note with it: HEK293 splicing luciferase reporter, 24 h, higher = more signal, called active from +8 up or from −8 down.
Experiment [5] deals with Fibroblast growth factor 10 (Homo sapiens) (UniProt O15520). The experiment in a line: compounds binding fibroblast growth factor 10 – biochemical, small-molecule microarray, 635 nm fluorescence, primary screen (AID 1102). The conditions noted are these: FGF10 binding, fluorescence 635 nm, higher = more signal.
For experiment [6], the system named is glycogen synthase kinase-3 (GSK3A per assay name; protocol says GSK3B). The experiment in a line: compounds binding glycogen synthase kinase-3 – biochemical, small-molecule microarray, 635 nm fluorescence, GSK3A, primary screen (AID 1103). Further: the record names both GSK3A and GSK3B. The conditions noted are these: fluorescence 635 nm, higher = more signal.
The target of experiment [7] is Epidermal growth factor receptor (Homo sapiens) (UniProt P00533). The experiment in a line: compounds binding epidermal growth factor receptor – biochemical, small-molecule microarray, 635 nm fluorescence, primary screen (AID 1104).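 Further: score merges 667 nm emission intensity with spot signal to noise over triplicate slides.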 The conditions noted are these: EGFR binding, higher = more signal.
In experiment [8] the target is Follistatin-related protein 3 (Homo sapiens) (UniProt O95633). The experiment in a line: compounds binding follistatin-related protein 3 – biochemical, small-molecule microarray, 635 nm fluorescence, primary screen (AID 1105).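 Further: score merges emission near 667 nm and signal to noise per printed spot across three slides.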 The conditions noted are these: FSTL3 binding, higher = more signal.
Experiment [9] addresses Dickkopf-related protein 1 (Homo sapiens) (UniProt O94907). Kind of experiment: small molecules binding DKK1 protein – biochemical, small-molecule microarray, 635 nm fluorescence scan, primary screen (AID 1106).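 Further: score merges emission near 667 nm with signal to noise over three replicate slides.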 The note with it: higher = more signal.
Experiment [10] concerns Inhibin beta A chain (activin A). Kind of experiment: small molecules binding activin A – biochemical, small-molecule microarray, 635 nm fluorescence scan, primary screen (AID 1107).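 Further: mouse activin A protein probed at 4.33 µg/mL on printed slides; score merges bound-protein fluorescence near 667 nm with spot signal-to-noise.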 The note with it: INHBA, higher = more signal.
Experiment [11] deals with Human papillomavirus type 1a protein E7 (residues 44-93). Kind of experiment: small molecules binding HPV E7 44-93 – biochemical, small-molecule microarray, residues 44-93, 635 nm fluorescence, primary screen (AID 1108).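 Further: E7 fragment applied at 1 µg/mL in TBST for 1 h at 4 C; score combines spot fluorescence with its signal to noise ratio.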 The conditions noted are these: fluorescence 635 nm, higher = more signal.
Experiment [12] can be described thus: hepatitis C replication reporter changes, two-sided – Huh7 cells, luciferase reporter, HCV replication inhibitor project, primary screen (AID 1109).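 Further: huh7 hepatoma cells harbouring a luciferase neomycin HCV replicon reporter; luciferase luminescence as measure of HCV replicon replication; test concentration not given here.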 The note with it: Huh7 HCV replicon luciferase reporter, 48 h; higher = more signal. (In a reporter assay the amount or activity of a reporter protein is the signal.)
The target in experiment [13] is Left-right determination factor 2 (Homo sapiens) (UniProt O00292). The experiment in a line: small molecules binding LEFTY2 protein – biochemical, small-molecule microarray, 635 nm fluorescence scan, primary screen (AID 1110). The note with it: higher = more signal.
The target in experiment [14] is Calmodulin-1 (Homo sapiens) (UniProt P0DP23). Kind of experiment: small molecules binding calmodulin-1 with EGTA – biochemical, small-molecule microarray, Cy5-labelled CALM1, profiling panel (AID 1111).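 Further: labelled calmodulin applied in Tris saline Tween buffer holding calcium plus EGTA and DTT.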 The note with it: Cy5-CALM1 binding fluorescence, higher = more signal.
Experiment [15] has the same target. The experiment in a line: small molecules binding Ca-loaded calmodulin-1 – biochemical, small-molecule microarray, Cy5-labelled CALM1, plus calcium, artefact control for SMM control-protein annotation, profiling panel (AID 1112).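 Further: score merges spot fluorescence with signal to noise from triplicate slides.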 The conditions noted are these: Cy5-CALM1 binding fluorescence, higher = more signal.
The nature of experiment [16]: probe aWnt5a binding to arrayed compounds – biochemical, biotinylated probe, 635/667 nm fluorescence, primary screen (AID 1113).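 Further: score merges 667 nm fluorescence intensity with signal-to-noise per printed feature.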 The conditions noted are these: small-molecule microarray, higher = more signal.
A short description of experiment [17]: probe aShh binding to arrayed compounds – biochemical, biotinylated probe, 635/667 nm fluorescence, primary screen (AID 1114).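 Further: probe is biotin-labelled aShh protein from a stem cell growth factor screen; measures binding of labelled protein to compounds printed on the slide; score merges feature fluorescence at 667 nm with signal-to-noise.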 The conditions noted are these: small-molecule microarray, higher = more signal.
The nature of experiment [18]: probe aNog binding to arrayed compounds – biochemical, biotinylated probe, 635/667 nm fluorescence, primary screen (AID 1115).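 Further: probe is biotinylated aNog protein used at 0.15 µg/mL for 1 h at 4 C; z-score combines 667 nm fluorescence of each spot with its signal to noise.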 The conditions noted are these: small-molecule microarray, higher = more signal.
Experiment [19] has as its target Torsin-1A-interacting protein 1 (Homo sapiens) (UniProt Q5JTV8). Kind of experiment: compound microarray binding of lysate hLAP1 – cell lysate, small-molecule microarray, COS7 lysate, 635/667 nm fluorescence, primary screen (AID 1116). The note with it: 635 nm fluorescence, higher = more signal.
Experiment [20] addresses Alpha-bungarotoxin (Bungarus multicinctus) (UniProt P60615). Kind of experiment: compounds binding labelled alpha-BTX control protein – biochemical, small-molecule microarray, Alexa647 label, 635/667 nm fluorescence, artefact control for SMM control protein annotation, profiling panel (AID 1117). The conditions noted are these: alpha-BTX-A647 binding fluorescence, higher = more signal.

Alpha-bungarotoxin (Bungarus multicinctus), sequence (P60615 whole entry, looked up): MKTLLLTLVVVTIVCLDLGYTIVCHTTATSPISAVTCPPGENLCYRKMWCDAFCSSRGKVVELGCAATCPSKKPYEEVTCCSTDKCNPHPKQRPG
Fibroblast growth factor 10 (Homo sapiens), sequence (O15520 whole entry, looked up): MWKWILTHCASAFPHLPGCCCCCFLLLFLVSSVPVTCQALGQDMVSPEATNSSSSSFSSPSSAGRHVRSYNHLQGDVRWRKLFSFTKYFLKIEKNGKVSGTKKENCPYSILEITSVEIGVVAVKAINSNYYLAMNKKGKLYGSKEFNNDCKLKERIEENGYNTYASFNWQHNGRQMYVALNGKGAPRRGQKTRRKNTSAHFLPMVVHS
Dickkopf-related protein 1 (Homo sapiens), sequence (O94907 whole entry, looked up): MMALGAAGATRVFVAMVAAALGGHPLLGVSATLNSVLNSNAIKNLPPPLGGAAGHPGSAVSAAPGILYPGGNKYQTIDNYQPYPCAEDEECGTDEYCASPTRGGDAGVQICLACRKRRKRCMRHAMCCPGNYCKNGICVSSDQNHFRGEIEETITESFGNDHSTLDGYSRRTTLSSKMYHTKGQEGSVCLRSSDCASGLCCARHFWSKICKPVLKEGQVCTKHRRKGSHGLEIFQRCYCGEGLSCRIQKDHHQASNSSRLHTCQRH
Follistatin-related protein 3 (Homo sapiens), sequence (O95633 whole entry, looked up): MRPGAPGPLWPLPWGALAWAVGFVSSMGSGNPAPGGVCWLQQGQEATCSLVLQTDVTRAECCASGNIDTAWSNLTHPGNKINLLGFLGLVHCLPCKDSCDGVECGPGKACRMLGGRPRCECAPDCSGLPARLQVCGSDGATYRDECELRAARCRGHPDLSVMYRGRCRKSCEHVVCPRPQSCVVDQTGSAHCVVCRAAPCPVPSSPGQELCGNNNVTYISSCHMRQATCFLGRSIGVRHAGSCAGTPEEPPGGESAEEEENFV
Epidermal growth factor receptor (Homo sapiens), sequence (P00533 whole entry, looked up): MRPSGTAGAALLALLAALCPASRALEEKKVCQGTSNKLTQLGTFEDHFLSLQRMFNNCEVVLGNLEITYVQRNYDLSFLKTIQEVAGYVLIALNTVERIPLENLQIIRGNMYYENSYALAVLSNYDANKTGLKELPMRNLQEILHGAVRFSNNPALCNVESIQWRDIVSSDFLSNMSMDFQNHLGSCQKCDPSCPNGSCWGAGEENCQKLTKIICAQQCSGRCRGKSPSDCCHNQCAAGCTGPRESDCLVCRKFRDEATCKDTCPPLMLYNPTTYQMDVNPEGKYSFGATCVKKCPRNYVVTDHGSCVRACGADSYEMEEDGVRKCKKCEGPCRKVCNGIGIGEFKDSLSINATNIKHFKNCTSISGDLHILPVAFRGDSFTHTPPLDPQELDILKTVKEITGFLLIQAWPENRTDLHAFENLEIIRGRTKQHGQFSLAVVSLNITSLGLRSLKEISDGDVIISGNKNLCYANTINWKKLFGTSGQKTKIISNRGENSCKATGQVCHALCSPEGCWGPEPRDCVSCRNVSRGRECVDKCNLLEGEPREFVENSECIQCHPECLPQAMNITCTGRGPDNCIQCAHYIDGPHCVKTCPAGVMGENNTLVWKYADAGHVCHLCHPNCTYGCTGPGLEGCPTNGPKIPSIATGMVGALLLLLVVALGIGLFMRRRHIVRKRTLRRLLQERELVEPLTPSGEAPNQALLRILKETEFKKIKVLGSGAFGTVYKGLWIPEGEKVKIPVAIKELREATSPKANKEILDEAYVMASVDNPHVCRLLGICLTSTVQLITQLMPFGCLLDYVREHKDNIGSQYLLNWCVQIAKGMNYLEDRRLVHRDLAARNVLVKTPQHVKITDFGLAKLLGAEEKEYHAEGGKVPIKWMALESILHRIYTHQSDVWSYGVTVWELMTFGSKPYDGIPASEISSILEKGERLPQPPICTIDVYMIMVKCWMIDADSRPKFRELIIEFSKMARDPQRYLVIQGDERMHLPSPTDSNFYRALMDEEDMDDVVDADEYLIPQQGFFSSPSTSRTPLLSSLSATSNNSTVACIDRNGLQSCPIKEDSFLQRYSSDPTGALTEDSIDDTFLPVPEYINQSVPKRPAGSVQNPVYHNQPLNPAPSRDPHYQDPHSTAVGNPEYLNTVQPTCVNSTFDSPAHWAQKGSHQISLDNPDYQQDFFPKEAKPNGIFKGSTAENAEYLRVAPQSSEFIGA
Left-right determination factor 2 (Homo sapiens), sequence (O00292 whole entry, looked up): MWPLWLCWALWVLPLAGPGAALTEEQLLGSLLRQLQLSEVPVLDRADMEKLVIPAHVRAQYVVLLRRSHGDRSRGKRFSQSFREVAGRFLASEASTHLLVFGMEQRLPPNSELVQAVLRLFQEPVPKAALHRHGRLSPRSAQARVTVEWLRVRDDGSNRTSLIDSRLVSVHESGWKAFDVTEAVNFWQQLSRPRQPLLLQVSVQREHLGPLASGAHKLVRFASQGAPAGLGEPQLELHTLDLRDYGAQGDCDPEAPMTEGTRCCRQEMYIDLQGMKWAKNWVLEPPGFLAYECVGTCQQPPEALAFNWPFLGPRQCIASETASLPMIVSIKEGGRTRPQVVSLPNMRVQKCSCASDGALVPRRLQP
Torsin-1A-interacting protein 1 (Homo sapiens), sequence (Q5JTV8 whole entry, looked up): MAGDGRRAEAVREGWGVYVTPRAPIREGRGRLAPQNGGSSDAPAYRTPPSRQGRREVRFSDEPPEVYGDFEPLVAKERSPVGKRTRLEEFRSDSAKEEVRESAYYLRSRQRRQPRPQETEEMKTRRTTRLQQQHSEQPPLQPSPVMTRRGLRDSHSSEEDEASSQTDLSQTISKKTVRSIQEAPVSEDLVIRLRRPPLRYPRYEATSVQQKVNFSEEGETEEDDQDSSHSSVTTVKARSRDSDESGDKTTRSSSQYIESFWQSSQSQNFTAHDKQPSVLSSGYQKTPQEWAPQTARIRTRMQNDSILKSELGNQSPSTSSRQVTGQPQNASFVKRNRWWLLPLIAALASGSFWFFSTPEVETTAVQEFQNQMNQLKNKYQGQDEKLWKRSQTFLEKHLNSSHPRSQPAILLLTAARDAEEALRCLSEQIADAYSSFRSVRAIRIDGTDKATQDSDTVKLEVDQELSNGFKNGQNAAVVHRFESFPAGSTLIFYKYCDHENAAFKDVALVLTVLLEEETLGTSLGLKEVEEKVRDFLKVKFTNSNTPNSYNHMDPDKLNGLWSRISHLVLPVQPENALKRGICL

As to `CC(C)(C)OC(=O)CC[C@@]1(C(=O)O)N=C(c2ccc(OCCCO)cc2)O[C@@H]1c1ccccc1`, the composite z-score in experiment [1] is 0.492; in [2], 0.325; in experiment [3], 0.824; in experiment [5] it was -0.0905; in experiment [6] it was -0.126; in experiment [7] it was -0.566. The composite z-score was -0.294 in [8]; -0.646 in [9]; 0.253 in experiment [10]; 1.16 in [11]; -0.499 in [13]; 0.357 in experiment [14]. Further, the composite z-score stood at 0.145 in experiment [15]; 0.0799 in [16]; 0.0611 in experiment [17]; 0.955 in experiment [18]; 0.117 in experiment [19]; 1.54 in experiment [20]. Besides, the z-score in experiment [4] is -0.176 (inactive); in [12], 0.344.
Regarding `COCCOC(=O)N1C(=O)[C@@]2(c3cc(C#CC4(O)CCCCCC4)ccc31)[C@H](C(=O)N1CCCCCCC1)[C@H]1C(=O)O[C@H](c3ccccc3)[C@H](c3ccccc3)N1[C@@H]2c1ccc(OCCO)cc1`, the composite z-score in experiment [1] turned out to be 1.65; in experiment [2], 2.65; in [3], 1.45; in [5], 1.5; in [6], 1.35; in experiment [7], 1.46. The composite z-score in experiment [8] amounted to 1.62; in experiment [9], 1.72; in [10] it was 1.68; in experiment [11], 1.33; in experiment [13] it was 1.52; in experiment [14], 2.33. For the same compound, the composite z-score in experiment [15] was 1.01; in [16] it was 1.12; in [17], 2.59; in experiment [18] it was 2.98; in [19], 4.12; in experiment [20], 2.89. Also, the figures for the z-score in [4] and in experiment [12] were 0.225 (inactive) and -1.74, respectively.
On to `CN(C)CCCCNC(=O)[C@H]1C[C@H]2C(=O)N3CCC[C@H]3C(=O)N2[C@H]1c1ccc(O)cc1`, for which the composite z-score was 0.0292 in experiment [1]; -1.21 in [2]; -0.65 in experiment [3]; -1.51 in [5]; -0.0328 in [6]; -0.364 in [7]. Further, the composite z-score in experiment [8] was 0.398; in experiment [9], -0.414; in [10] it was -0.984; in [11] it was -1.11; in experiment [13], -0.148; in [14] it was -0.969. For the same compound, the composite z-score was -0.949 in [15]; -0.45 in experiment [16]; -0.401 in experiment [17]; 0.39 in experiment [18]; -0.206 in [19]; -1.01 in experiment [20]. Moreover, the results for the z-score in experiment [4] and in [12] were -2.27 (inactive) and 0.939, respectively.
For `O=C1NC(=O)C2C1C=CC(C(O)c1c(F)cccc1Cl)N2Nc1ccccn1` (stereo not given), the composite z-score was found to be 0.419 in experiment [1]; 0.282 in [2]; 0.171 in experiment [3]; 0.48 in experiment [5]; 0.198 in experiment [6]; 0.409 in experiment [7]. In addition, the composite z-score was 0.262 in experiment [8]; 0.465 in experiment [9]; 1.13 in [10]; -0.465 in experiment [11]; 0.5 in [13]; -1.19 in experiment [14]. Besides, the composite z-score was -0.625 in [15]; 0.0108 in experiment [16]; -0.0274 in [17]; -0.207 in [18]; 0.505 in experiment [19]; -0.358 in experiment [20]. Moreover, the z-score is 0.824 (inactive) in experiment [4] and -0.469 in experiment [12].
As for `C=CC1c2cc(O)c(OC)cc2CCN1Cc1sc2ccccc2c1Cl` (stereo not given), the composite z-score in experiment [1] was 1.29; in experiment [2], 0.284; in experiment [3], 1.25; in [5], 0.504; in experiment [6] it was 0.112; in experiment [7] it was -0.163. In addition, the composite z-score worked out at 0.847 in [8]; 0.153 in experiment [9]; 1.55 in experiment [10]; 1.38 in experiment [11]; 0.0792 in [13]; 0.248 in [14]. In addition, the composite z-score was 0.237 in experiment [15]; -0.107 in [16]; 0.0796 in [17]; -0.0132 in experiment [18]; 0.47 in experiment [19]; 1.47 in experiment [20]. The z-score is -1.4 (inactive) in [4] and -1.78 in experiment [12].
As to `CC(C)(C)OC(=O)CC[C@]1(C(=O)O)N=C(c2ccc(OCCCO)cc2)O[C@H]1c1ccccc1CN=[N+]=[N-]`, the composite z-score is 0.814 in experiment [1]; 0.905 in experiment [2]; 0.764 in experiment [3]; 0.253 in experiment [5]; -0.138 in experiment [6]; -0.554 in [7]. The composite z-score in experiment [8] is -0.507; in experiment [9], -0.134; in [10], 0.923; in [11], -0.391; in [13], -0.688; in [14], 0.32. The composite z-score in experiment [15] was 0.81; in experiment [16], -0.136; in experiment [17] it was 0.0668; in experiment [18], 0.718; in experiment [19] it was 0.69; in [20], -0.489. The z-score in experiment [4] was 0.325 (inactive); in experiment [12] it was 0.0879.
